The campaign covered roughly 310,000 compounds. About 14,000 (4.5%) showed an effect of 50% or more. The effect is printed as a negative number. The sample holds strong results, similar compounds and a random draw of the others, so the mix is not that of the screen.
Target: human ether-à-go-go-related gene (hERG) potassium channel (human, UniProt Q12809)
Test: primary screen, population patch clamp on CHO cells stably expressing hERG; higher = less effect of the substance
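Further: peak tail current of the secondary pulse compared with the same well before compound.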

human ether-à-go-go-related gene (hERG) potassium channel, sequence (Q12809 whole entry, looked up): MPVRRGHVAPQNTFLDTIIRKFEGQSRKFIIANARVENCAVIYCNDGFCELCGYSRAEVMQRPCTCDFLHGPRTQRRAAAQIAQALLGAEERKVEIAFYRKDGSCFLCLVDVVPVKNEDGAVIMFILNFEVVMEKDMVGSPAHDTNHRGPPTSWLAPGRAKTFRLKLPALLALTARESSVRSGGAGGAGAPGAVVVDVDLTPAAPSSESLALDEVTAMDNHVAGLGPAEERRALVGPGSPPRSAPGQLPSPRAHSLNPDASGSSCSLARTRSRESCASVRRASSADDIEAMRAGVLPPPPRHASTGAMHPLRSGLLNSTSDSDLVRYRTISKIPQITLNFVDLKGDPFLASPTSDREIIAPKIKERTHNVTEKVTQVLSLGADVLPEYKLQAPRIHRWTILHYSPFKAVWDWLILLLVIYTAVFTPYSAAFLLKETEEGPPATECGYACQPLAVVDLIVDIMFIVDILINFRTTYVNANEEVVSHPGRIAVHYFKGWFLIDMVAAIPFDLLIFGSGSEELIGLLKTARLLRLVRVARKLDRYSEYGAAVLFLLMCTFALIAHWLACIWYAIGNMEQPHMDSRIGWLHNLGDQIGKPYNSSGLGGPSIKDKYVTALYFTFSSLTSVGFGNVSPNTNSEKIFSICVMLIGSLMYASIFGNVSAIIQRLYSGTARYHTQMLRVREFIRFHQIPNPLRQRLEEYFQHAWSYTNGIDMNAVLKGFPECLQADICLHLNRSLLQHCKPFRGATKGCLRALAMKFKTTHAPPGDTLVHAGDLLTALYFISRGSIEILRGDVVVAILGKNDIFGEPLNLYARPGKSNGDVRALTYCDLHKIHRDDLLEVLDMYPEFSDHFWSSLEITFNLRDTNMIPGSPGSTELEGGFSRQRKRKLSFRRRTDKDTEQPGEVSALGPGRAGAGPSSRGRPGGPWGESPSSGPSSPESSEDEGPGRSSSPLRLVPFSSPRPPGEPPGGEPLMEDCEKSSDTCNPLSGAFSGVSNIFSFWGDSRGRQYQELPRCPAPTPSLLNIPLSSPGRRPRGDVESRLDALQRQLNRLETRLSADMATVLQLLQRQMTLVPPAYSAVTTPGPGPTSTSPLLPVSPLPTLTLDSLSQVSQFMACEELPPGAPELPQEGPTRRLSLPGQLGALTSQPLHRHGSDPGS

Structure (SMILES)	hERG current change (%, negative = inhibition) at 10uM [%]
Cc1cccc(CC2SC(N)=NC2=O)c1.Cl (stereo not shown)	19.9
Br.NS(=O)(=O)c1ccc(Nc2nc(-c3ccccc3)cs2)cc1	-26
COc1cc(/C=C(/NC(=O)c2ccccc2)C(=O)Nc2cccc(O)c2)c([N+](=O)[O-])cc1OC	0.394
CC(=O)NN1C(=O)/C(=C2/Sc3ccc(Cl)cc3N2C)SC1=S	10.6
CC(=O)c1cccc(Nc2cc(C)nc3c(C)cccc23)c1.Cl	-72.8
O=C(c1cccc([N+](=O)[O-])c1)N1CCN(c2ncccn2)CC1	-8.55
CSc1ccccc1OC1CCN(Cc2ccccc2)CC1.Cl	-24.3
O=C(O)c1ccc(N/N=C/c2ccc(OC(=O)c3ccccc3Cl)cc2)cc1	-56
CCCCn1c(SCC(=O)Nc2nnc(C)s2)nc2c1c(=O)n(C)c(=O)n2C	-12.4
COc1ccc(S(=O)(=O)N2CCOC2CNC(=O)C(=O)NCc2ccncc2)cc1 (stereo not shown)	3.26
O=C(c1ccco1)N1CCCC(c2nc3c(nnn3Cc3ccccc3)c(=O)[nH]2)C1 (stereo not shown)	-8.47
COc1ccccc1N1CCN(C(=O)c2ccc(-c3ccccc3)cc2)CC1	-5.25
O=C(CSc1nnc(CNc2ccc(F)cc2)o1)N1CCN(C(=O)c2ccco2)CC1	-50.8
COc1cccc(C2=NC(C)(C)NC(c3ccccc3O)C2)c1 (stereo not shown)	2.64
Cc1cccc(N2CCN(S(=O)(=O)c3cccs3)CC2)c1C	-15.8
CCOC(=O)C1CCN(C(=O)COc2ccc(N(C)S(=O)(=O)c3ccc(C)cc3)cc2)CC1	-57.7
CC(O)C[NH+]=c1cc(-c2ccccc2)oc2ccc(Cl)cc12.F[B-](F)(F)F (stereo not shown)	-69.4
CSc1ccc(CN2CCC(n3nccc3NC(=O)CCCc3ccccc3)CC2)cc1	-82.5
CCOC(=O)N1CCN(c2ncnc3c2[nH]c2ccc(OC)cc23)CC1	-44.1
COc1cccc2c1-c1c(C(=O)O)cccc1C2=O	15.7
Nc1cc(=O)[nH]c(SCc2ccccc2Cl)n1	3.76
CC(C)CCn1c(Sc2nc3ccccc3o2)nc2c1c(=O)[nH]c(=O)n2C	-20.8

Structure (SMILES)	hERG current change (%, negative = inhibition) at 10uM [%]
CCCCOc1ccc(NC(=O)C(=O)NCCC2=CCCCC2)cc1	2.25
CCC1CCCCN1CCCNC(=O)C1CCN(Cc2nc(-c3ccc(Cl)cc3)oc2C)CC1 (stereo not shown)	-42.2
O=C(O)c1cccc(CSc2nc(-c3ccccc3)cc(C(F)(F)F)n2)c1	0.347
O=C(C1=C[C@H](C2CC2)C[C@H](OCCCCO)O1)N1CCN(Cc2ccccc2)CC1	-12.5
COc1ccc(-c2csc(N(CCCN(C)C)C(=O)c3ccccc3Cl)n2)cc1.Cl	-67.3
COc1cc(CN2CCN(C(=O)c3ccccc3F)CC2)cc(OC)c1OC.O=C(O)C(=O)O	6.56
O=C1c2ccccc2C(=O)N1Cc1ccco1	-3.32
CC(O)C(=O)N/N=C/c1ccccc1C(=O)O (stereo not shown)	14
CC(C)(C)c1ccc(OCC(=O)Nc2ccncc2)cc1	8.71
Nc1nc2ccc([N+](=O)[O-])cc2[nH]1	20.6
CC(C)CNc1c2c(nc3ccccc13)CCC2.Cl	-69.2
O=C(N/N=C/c1cccc(OC(=O)c2ccccc2Cl)c1)c1cccnc1	-17
Cc1nnc(N2CCCC(C(=O)NCc3ccccc3F)C2)c2nn(-c3ccccc3)c(C)c12 (stereo not shown)	-51.2
CCN(CC)CCNC(=O)c1ccc(Cl)c(S(=O)(=O)N2CCCCCC2)c1.Cl	-67.4
O=[N+]([O-])c1ccc2[nH]nc(-c3ccccc3)c2c1	9.26
O=S(=O)(/C=C/c1ccccc1)N1CCN(Cc2ccccc2)CC1	-25.3
Nn1c(SCc2ccc(Br)cc2)nnc1-c1ccccn1	17.5
COc1ccc(SC[C@H](Cc2ccccc2)N2CC[C@@H](NC(=O)OCc3ccccc3)CCC2=O)cc1	-10.2
COc1ccc(-n2c(Cc3cccn3C)nnc2SCC(=O)Nc2ccc(C)cc2)cc1	-26.4
CCc1nnc(NC(=O)CN2CCN(c3ccccc3F)CC2)s1.Cl	-12.9
COc1ccc(CC(=O)NCC2CCCN(Cc3cccc(C(F)(F)F)c3)C2)cc1 (stereo not shown)	-28
Cc1onc(-c2ccccc2Cl)c1C(=O)Nc1ccc(-c2cn3cccnc3n2)cc1	26

Structure (SMILES)	hERG current change (%, negative = inhibition) at 10uM [%]
CCc1nc2cc(CC(=O)O)ccc2o1	8.35
Brc1ccc(-c2noc(-c3ccccn3)n2)o1	2.68
Cc1ccc(SCCN2CCC(NC(=O)OCc3ccccc3)CCC2=O)cc1 (stereo not shown)	-50.1
S=c1[nH]nc(-c2cc(-c3ccsc3)n[nH]2)n1-c1cccc2ccccc12	-12.6
Cc1cccc(OCCn2c(=O)n(C)c3ccccc32)c1	-13.6
COc1cccc(-c2nc(CS(=O)(=O)CC(=O)NCCCN3CCc4ccccc4C3)c(C)o2)c1	-71.6
COc1ccc(N2CCN(C(=O)Cc3ccc(C)cc3)CC2)cc1	-6.07
CC(C)CNC(=O)COC(=O)c1c2c(nc3ccccc13)CCC2	4.12
CCc1ccc2[nH]c(=O)c(CN(CCN(C)C)C(=S)NCc3ccco3)cc2c1	-52
Cn1c(=O)cc(OCCCC(=O)Nc2cccnc2)c2ccccc21	0.169
CCn1c(SCC(=O)Nc2cccc(OC)c2)nc2ccccc2c1=O	-47.1
CCc1ccc(CN2CCCC(CNC(=O)c3cccc(OC)c3OC)C2)cc1 (stereo not shown)	-54.1
Cc1ccc(C(=O)NCc2ccco2)c(C)c1	20.5
CCCCSc1nnc(CNC(=O)C23CC4CC(CC(C4)C2)C3)n1Cc1ccccc1	-29.7
Cc1cccc(Cn2c(N3CCN(C)CC3)nc3c2c(=O)n(C)c(=O)n3C)c1	-49
CCN(CC)S(=O)(=O)c1ccc(N2CCOCC2)c(NC(=O)COc2ccccc2C)c1	8.22
Cc1cc(NCC2CCCO2)n2c(nc3ccccc32)c1C#N (stereo not shown)	-21.2
CCN(C(=O)COC(=O)c1[nH]c(C)c(C(C)=O)c1C)c1c(N)n(Cc2ccccc2)c(=O)[nH]c1=O	0.295
Cc1ccc(-c2nnc(N3CC(C)OC(C)C3)c3ccccc23)cc1 (stereo not shown)	-20.6
COC(=O)c1ccsc1NC(=O)CN1CCN(c2ncccn2)CC1	-1.35
COc1cccc(N2C(=O)[C@H]3C(C(=O)c4cnccn4)=NN[C@H]3C2=O)c1	13.2
COCc1[nH]nc2c1C(C1C=CCCC1)C(C#N)=C(N)O2 (stereo not shown)	-8.37

Structure (SMILES)	hERG current change (%, negative = inhibition) at 10uM [%]
COc1ccccc1NC(=O)CSc1nc2ccccc2c(=O)n1CC1CCCO1 (stereo not shown)	2.49
CCOc1cc2[nH]c(=S)n(CCCN(CC)CC)c(=O)c2cc1OCC	-29.6
CCC(C(=O)Nc1ccccn1)c1ccccc1 (stereo not shown)	1.4
CC(C)c1cccc(C(C)C)c1OCCCCN1CCCC1	-22.7
Cc1[nH]c2ccc(Cl)cc2c(=O)c1CN1CCCC1	1.86
O=C(c1ccc2ccccc2c1)N1CCN(Cc2ccccc2)CC1	-24.4
OCCOCCn1c(C2CCCN2c2nc(-c3ccc(F)cc3)cs2)nc2cc(C(F)(F)F)ccc21 (stereo not shown)	-75.1
COc1ccc(OC)c(C2NC(=O)NC(C)=C2C(=O)Nc2ccc(C)cc2)c1 (stereo not shown)	5.98
CCCOC(=O)c1cccc(NC(=O)c2cccnc2)c1	-39.7
O=C(NCc1cccnc1)C1CC(=O)N(c2ccc(F)cc2)C1 (stereo not shown)	-15.1
COc1ccc(C)cc1-n1c(SCC(=O)Nc2cc(C)on2)nc2sc(C)c(C)c2c1=O	-2.19
Cc1cc(=O)oc2cc(OS(C)(=O)=O)ccc12	4.31
O=C(CSC1=Nc2ccccc2C2=NC(CC(=O)NC3CCCCC3)C(=O)N12)NCc1ccco1 (stereo not shown)	-29.9
COc1cc(C=O)ccc1OS(=O)(=O)c1ccccc1[N+](=O)[O-]	4.1
CCOc1ncccc1C(=O)OCC(=O)c1ccc(C)c(C)c1	-20.2
O=C(CCn1c(=O)c2cccn2c2ccc(F)cc21)NCc1cccc(F)c1	23.4
COc1ccc(CNCCc2c[nH]c3ccccc23)cc1OC.O=C(O)C(=O)O	-28
CC(=O)OCC(=O)[C@@]1(OC(C)=O)[C@@H](C)C[C@H]2[C@@H]3C[C@H](F)C4=CC(=O)C=C[C@]4(C)[C@@]3(F)[C@@H](O)C[C@@]21C	-15.1
O=C(Nc1cccc(Br)c1)/C(=C\c1cccnc1)NC(=O)c1ccco1	-56.6

From article PMC4336329 (PLoS ONE, 2015)
